# Experimental data: ChEMBL document CHEMBL4513216, “Probing the Open Global Health Chemical Diversity Library for Multistage-Active Starting Points for Next-Generation Antimalarials” (ACS Infect Dis, 2020)
# About 8,600 (12%) of roughly 69,000 compounds showed an effect of 50% or more. For the sample, strong results were picked, then their nearest neighbours and some compounds at random.
# System: Plasmodium berghei
# Test: Screen against P. berghei liver stage (PbLuc), transformed with Luciferase, at 10uM
# Format: functional, HepG2
# Conditions: tested at 10 uM
row,Structure (SMILES),INHIBITION
1,Cn1ccnc1CN1CCN(CC2CC2)[C@@H]2CS(=O)(=O)C[C@@H]21,56.7%
2,Fc1cnc(N2CCO[C@H]3CN(CC4CCCC4)C[C@H]32)nc1,-13.3%
3,COc1ccc(CCN2CC(NCc3ncc[nH]3)CC2=O)cc1 (stereo not given),-5.19%
4,Cc1nc(-c2ccccc2)n(CC(=O)NC(C)(C)C)n1,16.8%
5,COc1cnc(C2(O)CCN(C(=O)c3scnc3C)CC2)c(OC)n1,36.7%
6,CC(=O)N1CCN(C(=O)NC(C)C)CC2(CNC(=O)C2)C1 (stereo not given),-2.17%
7,Cc1cc(C)c(CNC(=O)NCC2COCCO2)c(=O)[nH]1 (stereo not given),23.45%
8,CC(C)c1nnc2n1CCN(c1nc3ccccc3o1)C2,16.8%
9,CSc1nccc(N2CCC(NCc3ccc4c(c3)OCO4)CC2)n1,57.4%
10,CS(=O)(=O)N1CCN(C(=O)c2cc(-c3cccs3)cs2)CC1,33.3%
11,COc1cc(CN(C)C(=O)NCC(=O)NC(C)C)ccc1SC,14.3%
12,COCc1nc(C(=O)NS(=O)(=O)c2ccc(F)cc2F)cs1,-1.95%
13,O=S(=O)(c1ccc(Cl)s1)N1CCCC(c2ncc[nH]2)C1 (stereo not given),50.4%
14,O=C(NCCNc1cnccn1)N1CCCC(N2CCCC2)C1 (stereo not given),37.4%
15,Cc1nn(C)c(C)c1OCC(=O)NCc1cccc(CO)c1,-8.92%
16,Cc1cccc(CC(=O)N2CCN(c3nccn3C)CC2)c1,-14.7%
17,CC(NC(=O)NCc1ccccc1Cl)c1ccccn1 (stereo not given),-49.5%
18,NC(=O)C1=NC2=NS(=O)(=O)c3ccccc3N2N1Cc1ccccc1Cl,30.8%
19,CC(c1cccc(S(N)(=O)=O)c1)N(C)CCc1ccccc1 (stereo not given),33.6%
20,Cc1nnsc1C(=O)N1CC[C@H](c2ccccc2)[C@@H]2[C@H]1CCCCN2C,70.1%
21,COC(=O)c1cccn1C1CCN(S(=O)(=O)c2ccccc2)CC1,19.5%
22,Cc1ccc(NC(=O)NC(C)(C)c2noc(C)n2)cc1,13.6%
23,O=C(Nc1ccccc1)c1ccc2c(c1)C1(CCCCC1)CN2,90.1%
24,Cc1cc(C)c2nc(CN3CCCC(c4cc[nH]n4)C3)cc(O)c2c1 (stereo not given),78.5%
25,CNc1nc(C2CCN(C(=O)CC3CCCC3)C2)nc2c1CN(C)CC2 (stereo not given),67.7%
26,Cc1ccc(N2CCCC(NCCS(C)(=O)=O)C2)nn1 (stereo not given),64.4%
27,O=C(O)c1cnc(OCC2CC2)c(Br)c1,-4.56%

row,Structure (SMILES),INHIBITION
1,Cc1cccc(CN2CCN(c3ncnc4[nH]ccc34)CC2CCO)n1 (stereo not given),58.1%
2,Cc1c(C)n(CC(O)CN2CCN(CCO)CC2)c2c(Cl)cccc12 (stereo not given),28.6%
3,c1ccc(-c2nn3c(CN4CCOCC4)nnc3s2)nc1,25.9%
4,CC(C)C1CN(S(=O)(=O)N2CCCC2)CCCN1Cc1ccc(F)cc1 (stereo not given),65.3%
5,Cc1cc2cc(CNC3CCN(S(C)(=O)=O)CC3)oc2cc1C,49.6%
6,COC(=O)C1CCCN1C(=O)c1cc(CC(C)C)no1 (stereo not given),-4.51%
7,Cc1nc(C(C)C)sc1C(=O)NCC(C)(C)N1CCOCC1,-20.1%
8,Cc1cccc(CN2CCC3(CCCN(C(=O)NC4CC4)C3)C2=O)n1 (stereo not given),0%
9,CSc1[nH]nc(NC(=O)c2ccccc2)c1C#N,23.1%
10,CCn1cc(NC(=O)NCC(C)N2CCCC2)cn1 (stereo not given),31.8%
11,O=C(NCCc1cccs1)[C@]12COC[C@H]1CN(Cc1ccccn1)C2,24.9%
12,O=C(CC1COCCN1S(=O)(=O)c1ccccc1)NCc1ccccn1 (stereo not given),68.5%
13,CSc1ncnc(NCc2ccco2)c1C#N,9%
14,O=C(Cn1cccnc1=O)NC(Cc1ccsc1)c1nccs1 (stereo not given),29.3%
15,CC(C)c1ncncc1C(=O)N1CCN(Cc2cscn2)CC1,49.3%
16,N#Cc1ccc(NCc2cc3n(n2)CCCN(C(=O)C2CCC2)C3)nc1,14.6%
17,Cc1ccc(CN(Cc2c[nH]cn2)C2CC(C)(C)NC(C)(C)C2)o1,19.3%
18,C1CC(CN2CC[C@@H]3O[C@@H](c4nnc(C5CC5)o4)C[C@H]3C2)CCO1,14.5%
19,CCOc1cc(CNCc2nc(C)cc(=O)[nH]2)c(Cl)cc1OC(C)C,39.6%
20,CCOCCN1CCN(Cc2cccc(C(=O)N(C)C)c2)CC1CC (stereo not given),25.6%
21,CN(Cc1ccco1)C[C@H]1OC[C@@H]2CCN(Cc3ccsc3)C[C@@H]21,62.4%
22,CN1CCN(C2CCOCC2)CC12CCC(=O)N(CC1CC1)CC2 (stereo not given),5.46%
23,Cc1csc(CN2CC[C@H]3C[C@H](C)O[C@@H]3C2)n1,15.4%
24,Cc1ccc(CN(CCN(C)C)Cc2ccnn2C2CCCCO2)o1 (stereo not given),15.5%
25,Cc1nc2c(C)cccc2cc1C(=O)N1CCC2(CCNCC2)CC1,47.7%
26,COc1cc(N2CCCC(c3ncc[nH]3)C2)ncn1 (stereo not given),28.4%
27,c1ccc(Cc2nnc(CN3CCc4cncnc4C3)o2)cc1,-31.3%

row,Structure (SMILES),INHIBITION
1,CCc1ocnc1C(=O)N1CCCC1c1noc(C(C)C)n1 (stereo not given),11.7%
2,Cc1ccc(N2CCCC3(CCCC(=O)N3)C2)nn1 (stereo not given),3.88%
3,CC(C)c1nccn1C1CCCN(C(=O)C2=NN(C)C(=O)CC2)C1 (stereo not given),14.4%
4,Cc1noc(CC2CCN(Cc3ccc(CCC(C)(C)O)cc3)CC2)n1,40.2%
5,CC(C)c1noc(CCNC(=O)N2CCSC(C(C)C)C2)n1 (stereo not given),37.9%
6,c1ccc(CN2Cc3nccn3CC(Cn3cncn3)C2)nc1 (stereo not given),-37.9%
7,COc1cccc(-c2ncc(CN3CC[C@@H]4CC[C@H](C3)N4)s2)c1,46.1%
8,Cc1ccc2nc(CN3CCN(C4CCCCC4)C(=O)C3)cc(O)c2c1,-46.2%
9,OC(CN1CCOCC1)c1ccc(Br)cc1 (stereo not given),1.56%
10,Cn1ccnc1CN1CCC2(CC(=O)N(c3cccc(F)c3)C2)C1 (stereo not given),25.3%
11,Cc1c(C)n(-c2ccccn2)c2nc3c(c(N)c12)CCCCC3,32.2%
12,CC(C)Cc1cc(C(=O)N2CC(OCc3ccccc3F)C2)n(C)n1,43.2%
13,CC1CCCCN1c1nc2c(c(=O)[nH]1)CCN(Cc1ccc(O)cc1)C2 (stereo not given),10%
14,CCc1cccc(OCCn2cccc(C#N)c2=O)c1,68.3%
15,COc1ccc2c3c1CN(C(C)=O)CC3=CC(C)(C)CO2,52.5%
16,CN(C)c1cccc(CNC(=O)Nc2ccc3[nH]nnc3c2)n1,-4.13%
17,c1cnc(N2CCC3(CCN(CC4CCOCC4)CC3)C2)nc1,5.67%
18,O=C(NCc1nn(-c2ccccc2)c2c1CCC2)NC1CCOCC1,-6.11%
19,c1cnc(N2CCc3onc(CN4CCOCC4)c3C2)cn1,12.6%
20,CN1CCN(c2ccc(F)cc2NC(=O)NCc2ccon2)CC1,51.6%
21,COc1cccc(CC(=O)N2CCN(C)c3ncccc3C2)c1,-93%
22,O=C1CCC(c2nc(C3CCN(C(=O)C4CC4)CC3)no2)N1 (stereo not given),14%
23,CNc1cncc(C2CCCN2C(=O)c2ccc3nc(C)[nH]c3c2)n1 (stereo not given),2.6%
24,Cc1cc(CN2CC[C@H]3C[C@H](c4nc(C5CC5)cs4)O[C@@H]3C2)no1,74.7%
25,Cc1ccc(C)c(C(=O)Nc2ccc(OC3CCN(C)CC3)cc2)c1,55.8%
26,COc1cc(CNCc2c(C)nn(C)c2N(C)C)ccc1C,30.8%
27,COCc1noc(-c2ccc(N3CCCCC3CO)nc2)n1 (stereo not given),90.1%

row,Structure (SMILES),INHIBITION
1,COc1cc(CNCCc2cc(F)cc3c2OCOC3)cc(OC)c1,26.6%
2,CNC(=O)[C@H]1C[C@@H]2CN(C(=O)c3ccoc3)C[C@@H]2N1S(C)(=O)=O,-15.2%
3,Cc1cccc(N2CC[C@@H]3[C@@H](CO[C@H]3CNS(C)(=O)=O)C2)n1,-39.4%
4,COc1ccccc1OCCNC(=O)N1CCC(n2cncn2)CC1,3.15%
5,COc1ccc(CN2C[C@@H]3CN(Cc4ccoc4)C[C@@H]3C2=O)cc1,-4.82%
6,CCc1noc(C2CC(=O)N(CCN(C)C)C2)n1 (stereo not given),35.1%
7,Cc1ccc2nc(CN3CCC(O)(CN4CCCC4)CC3)cc(O)c2c1,69.3%
8,CC1CCCN(S(=O)(=O)NCc2ccccc2Cn2cncn2)C1 (stereo not given),37.4%
9,CCOc1ncccc1NC(=O)N1CCCCCC1,22.3%
10,O=C(Cc1ccsc1)N1CCCCC1c1ccn2ccnc2n1 (stereo not given),47.1%
11,O=C(NC1(c2cccc(F)c2)CCOCC1)c1ccoc1,18.5%
12,Cc1ccc(-c2nc(CNC(C)Cn3cccn3)cs2)o1 (stereo not given),-27.9%
13,O=C(CC1CC1)NCc1cn2c(n1)CN(Cc1cccc(F)c1)CC2,50.9%
14,O=C1CC[C@@H]2[C@@H](CCN2C(=O)C2CCOCC2)N1CC1CC1,18.5%
15,CN(C)C(=O)c1ccc(-c2cscn2)cc1,14.6%
16,O=C(NC1CCCCC1)N1CCn2c(nnc2C2CCCN2)C1 (stereo not given),44.1%
17,O=C(c1ccoc1)N1CCCC2(CCC(=O)N2Cc2cccnc2)C1 (stereo not given),42.3%
18,Cc1ccc(C(=O)NC2CCN(C(C)C)C2)c(=O)[nH]1 (stereo not given),20.8%
19,CCn1nc(C)cc1C(=O)N1C[C@H]2CCC[C@@]2(COc2ccccn2)C1,-36.9%
20,O=C1CCC2(CCCN(Cc3nnc(C4CC4)o3)C2)CN1CCO (stereo not given),34.4%
21,CCC1CN(CC(=O)N2CCN(C(C)=O)CC2)CCN1CCOC (stereo not given),4.52%
22,Cc1cc(C(=O)NCC2CCC3(CC2)OCCO3)[nH]n1,41.4%
23,Cc1nc(CN2CCOCC3(CCCN(c4cnccn4)C3)C2)cs1 (stereo not given),15.4%
24,CCCS(=O)(=O)NC(C)c1cccc(-n2cccn2)c1 (stereo not given),29.3%
